Screens as filed in PubChem BioAssay.
Compounds with a hit are over-represented: about 2.2% of the library has one in this group of screens.
BaF3 tox = parental Ba/F3 viability inhibition as JAK2V617F counter-screen. CellTiter-Glo ATP luminescence. inhibition, % at 5.6 µM. actives 1.1% (n = 220,000). AID 1486;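 active means inhibition above a per-campaign cutoff, the mean inhibition of all tested compounds plus 3 SD, cut at about 27% in these data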;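 further: 0% = DMSO wells and 100% = JAK Inhibitor I control wells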
KLF5 inhibitor = kruppel-like factor 5 inhibition. DLD-1 KLF5 promoter-luciferase reporter, luminescence. inhibition, % at 5 µM. actives 0.23% (n = 290,000);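 active means inhibition above a per-plate limit of that plate's mean compound inhibition plus 3 SD, cut at about 60% in these data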;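 further: 0% = DMSO wells and 100% = LY294002 at 200 µM; higher means less KLF5 promoter-driven luciferase light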
IEC-6 tox = kills IEC-6 intestinal cells in KLF5 counter-screen; inhibition, % at 5 µM; actives 0.78% (n = 290,000); IEC-6 cytotoxicity, luminescence viability; in the data active means inhibition above about 22%;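 further: 0% = plate median of test compound wells and 100% = cytotoxic reference compound wells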
APP transl inh = APP translation inhibition. SH-SY5Y APP 5'UTR-luciferase reporter, luminescence. inhibition, % at 2 µM. actives 0.82% (n = 190,000). AID 1285;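 active means inhibition above a set limit, derived from the sample mean plus 3 SD, cut at about 45% in these data; inconclusive means one replicate passes the limit while the other fails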
Ba/F3 V617F tox = lowers viability of Ba/F3 cells expressing EpoR and JAK2V617F. ATP luminescence. inhibition, % at 5.6 µM. actives 1.1% (n = 220,000);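 active means inhibition above the campaign mean plus 3 SD over all tested compounds, cut at about 24% in these data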;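 further: cytokine-independent growth of Ba/F3 cells driven by EpoR plus mutant JAK2; 0% = DMSO-treated cells and 100% = JAK inhibitor I control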
aSyn 5UTR inh = MLPCN primary screen, SNCA 5' untranslated region | inhibition, % (tested at 7.5 µM) | alpha-synuclein 5'UTR reporter, inhibitor activity | actives 0.82% (n = 300,000); in the data active means inhibition above about 60%; inconclusive means no clear call, values can overlap the other calls;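 further: H4 neuroglioblastoma cells stably carrying SNCA 5'UTR luciferase fusion; 0% = DMSO wells and 100% = positive control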
An asterisk follows results filed as active; ? = inconclusive; . = not tested or not shown.

SMILES | BaF3 tox | KLF5 inhibitor | IEC-6 tox | APP transl inh | Ba/F3 V617F tox | aSyn 5UTR inh
Clc1ccc2nc(N3CCCCC3)[nH]c2c1 | 3 | -166 | 4 | -119 | 2 | -123
CC1(C)COCN1S(=O)(=O)c1ccc(C(=O)Nc2nnc(-c3ccc(Cl)s3)o2)cc1 | 3 | -20 | 6 | 44 | -4 | 92*
C/C(=N/Nc1ccc([N+](=O)[O-])cc1)c1ccc(C)cc1C | 10 | -58 | 5 | -17 | 2 | -89
O=C(COC(=O)C1CCN(S(=O)(=O)c2cccc3cccnc23)CC1)c1ccccc1 | 63* | -18 | -3 | 3 | 29* | 22
CCOC(=O)c1ccc2c(c1)n(CC)c(/C=C/Nc1ccccc1)[n+]2CC | 50* | -14 | 0 | -1 | 36* | -5
Cc1cc(C)n(-c2nc(Nc3ccccc3C(F)(F)F)nc(-n3nc(C)cc3C)n2)n1 | 5 | 11 | 39* | 42 | -2 | 62*
Cc1nc(NC(=O)c2ccccc2)sc1-c1csc(N)n1 | 69* | -79 | 17 | -49 | 61* | -39
CN1CCN(S(=O)(=O)c2ccc(N3CCc4ccccc4C3)nc2)CC1 | -2 | 1 | -3 | 14 | 1 | -8
COc1ccc(NS(=O)(=O)c2ccc(N3CCOCC3)c(NC(=O)c3ccc(F)cc3)c2)cc1 | 43* | -10 | 3 | -12 | 38* | -12
CC(C)Oc1ccc(S(=O)(=O)N2CCCCC2)cc1NC(=O)C1CSC2(C)CCC(=O)N12 (configuration not stated) | . | . | . | . | . | 0
O=c1cnc2ccccc2n1Cc1ccc(Br)cc1 | . | -37 | 10 | . | . | -65
O=C(Nc1cccc(Cl)c1N1CCCC1)c1ccc([N+](=O)[O-])o1 | -2 | -13 | -8 | -18 | -2 | .
CC(=O)c1sc2c(c1OC(=O)c1ccc(Cl)cc1Cl)c(=O)n(-c1ccccc1)c(=S)n2-c1ccccc1 | 2 | 9 | -1 | . | 5 | 101*
N#CC(C#N)=C1C=CC=CN1/C(=C\c1ccccc1Cl)C(=O)c1ccccc1 | 1 | -7 | 6 | 92* | 3 | .
CN1CCN(c2ccc(NC(=O)N3CCc4ccccc43)cc2)CC1 | . | 38 | -5 | . | . | 70*
CCc1ccc(C(=O)/C=C/c2ccc([N+](=O)[O-])o2)cc1 | 2 | 0 | 0 | 54* | -3 | -151
c1ccc(-c2cn3c4c(sc3n2)CCCC4)cc1 | 4 | -134 | 15 | -88 | 5 | 117*
Cc1cc(C(=O)N/N=C/c2ccc(C)s2)n[nH]1 | . | -67 | 5 | . | . | -97
CC1(C)CC(NC(=O)c2ccc(Cl)c(S(=O)(=O)N(Cc3ccccc3)c3ccccc3)c2)CC(C)(C)N1 | . | . | . | . | . | 15
Nc1c(C(=O)NCc2ccccc2)sc2nc(N3CCOCC3)c3c(c12)CCCC3 | -2 | -28 | -2 | 6 | -3 | 65*
COc1cc(/C=N/NC(=O)CSc2cc(C)c(Br)cc2C)ccc1O | 3 | -11 | 13 | -16 | -1 | 2
CCOCCc1nnc(NC(=O)CCC2CCCCC2)s1 | . | -29 | 3 | . | . | 11
CCc1ccc(N2CC(C(=O)N/N=C/c3ccccc3)CC2=O)cc1 (configuration not stated) | . | . | . | . | . | -4
O=C(Cn1c2[n+](c3ccc(C(F)(F)F)cc31)CCCCC2)Nc1ccccc1 | 7 | 0 | 2 | -2 | 1 | 8
COc1cccc(/C=C2\SC(=S)N(c3cccnc3)C2=O)c1OC | -3 | -23 | 12 | -17 | 1 | 31
SMILES | BaF3 tox | KLF5 inhibitor | IEC-6 tox | APP transl inh | Ba/F3 V617F tox | aSyn 5UTR inh
O=C(Nc1ccc(Cl)cc1)Nc1ccccc1NS(=O)(=O)c1cccs1 | 62* | -21 | -4 | -9 | 2 | -4
Cc1ccc(C2=NNC3(CCOC(C)(C)C3)S2)cc1 (configuration not stated) | 3 | -32 | 1 | -178 | -2 | -164
Cc1cc(C2=NNC(=NC3CC3)SC2)c(C)n1Cc1ccco1 | -2 | -15 | -2 | 47* | -5 | .
CN(C)c1ccc(/C=C2/SC(=O)N(CCN=C3NS(=O)(=O)c4ccccc43)C2=O)cc1 | 4 | -20 | -6 | -35 | -2 | -66
Cc1cc(C(=O)CSc2nnc3ccccn23)c(C)n1-c1ccccc1 | 0 | 41 | -4 | 20 | -6 | 102*
CCOc1ccccc1O[C@H](c1ccccc1)[C@H]1CNCCO1 | . | . | . | . | . | 22
CCN1CCN(c2ccc(NC(=O)CCc3c(C)nc4c(-c5ccc(F)cc5)c(C)nn4c3C)cc2)CC1 | 15 | -20 | 2 | 0 | 1 | -39
COc1ccc(C2NN=C(c3c[nH]c4ccccc34)C2O)cc1 (configuration not stated) | . | -5 | 1 | . | . | -12
CCOc1ccc(S(=O)(=O)N2c3ccccc3CC2C)cc1 (configuration not stated) | 76* | 54 | 67* | 94* | 77* | 93*
CC1=CC(C)(C)N(C(=O)CCl)c2cc(C)ccc21 | 9 | 2 | -3 | -13 | 3 | -9
CCC(=O)N1CCc2cc(S(=O)(=O)NCCCN3CCN(Cc4ccccc4)CC3)ccc21 | 2 | -26 | -1 | -22 | -3 | 10
COc1ccc(N=Nc2ccc(O)c3ncccc23)cc1 | 4 | -13 | 10 | . | -3 | 44
Cc1ccc(-n2nc3c(N4CCC(C(=O)NCc5ccccc5C)CC4)nnc(C)c3c2C)cc1 | . | -11 | 10 | . | . | 45
COc1ccc(C(=O)C(CN2CCOCC2)c2ccccc2)cc1 (configuration not stated) | 42* | -3 | 8 | 90* | 90* | -80
COc1ccc(/C=C/C(=O)NCC(=O)N=Nc2c(O)[nH]c3ccc([N+](=O)[O-])cc23)cc1 | . | -4 | -5 | . | . | -2
CN1C(=CC=C2C=C(I)C(=O)C(I)=C2)C(C)(C)c2ccccc21 | 33* | 7 | -7 | . | -1 | .
O=C(O)CCCc1ccc2c(c1)CCc1ccccc1-2 | . | . | . | . | . | 109*
COc1ccc(-c2cc(=O)c3ccccc3[nH]2)cc1 | 2 | 7 | 1 | -12 | -1 | -79
CCn1c2ccccc2n2c(=O)c(=O)n(CC(=O)Nc3ccc(C(C)C)cc3)nc12 | 4 | -15 | 4 | . | -1 | 9
CCCCc1ccc(NC(=O)CSC2=C(C#N)C(c3ccco3)C3=C(CCCC3=O)N2)cc1 (configuration not stated) | 5 | -22 | -6 | 11 | -1 | 24
CC1CSc2n(-c3cccc(C(F)(F)F)c3)cc(-c3ccccc3)[n+]21 (configuration not stated) | 84* | -12 | 7 | -23 | 56* | -22
CCCn1c(-c2ccc(OC)cc2)nc2ccccc21 | 52* | -3 | 3 | -16 | 40* | -5
CCc1noc(C)c1C(=O)NNC(=O)COc1ccc(C)cc1 | . | . | . | . | . | -4
Cc1cc(C(=O)N/N=C/c2ccc(C)o2)c2ccccc2n1 | 10 | 39 | 17 | 73* | 21 | 65*
CCOc1ccc(CCNC(=O)c2cccs2)cc1OCC | . | -19 | -6 | . | . | 15
COc1cccc(OCCNC(=O)c2ccc(C)cc2)c1 | . | -28 | -5 | . | . | -25
